Source: PubChem BioAssay
Activity calls are given as the source filed them. Unless noted, how the calls were made is not given here.

Key:
[1] = compound effects on lung adenocarcinoma cell viability – A549, calcein-AM fluorescence, 48 h, basal, profiling panel (AID 1162); conditions: higher = more signal; further: test concentration not given here
[2] = compound effects on differentiated 3T3-L1 adipocyte viability – cell-based, 3T3-L1 adipocytes, calcein-AM fluorescence, 48 h, basal, profiling panel (AID 1163); conditions: 3T3-L1 adipocytes viability, higher = more signal; further: test concentration not given here
[3] = compound effects on hepatocellular carcinoma cell viability – HepG2, calcein-AM fluorescence, 48 h, basal, profiling panel (AID 1164); conditions: higher = more signal; further: test concentration not given here
[4] = compound effects on multiple myeloma cell viability – MM1S, calcein-AM fluorescence, 48 h, basal, profiling panel (AID 1165); conditions: higher = more signal; further: test concentration not given here
[5] = calcein-AM signal in unstimulated myeloma cells – cell-based, calcein-AM fluorescence, 48 h, PK04 Diversity Set, profiling panel (AID 1166); conditions: RPMI8226 myeloma viability, higher = more signal;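 further: cells grown under basal conditions without added stimulus; test concentration not given here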
[6] = JC-1 mitochondrial signal, unstimulated HepG2 cells – cell-based, JC-1 fluorescence, 24 h, 100 nL compound, profiling panel (AID 1167); conditions: HepG2 mitochondrial potential, higher = more signal; further: test concentration not given here
[7] = JC-1 mitochondrial signal, unstimulated adipocytes – cell-based, JC-1 fluorescence, 3T3-L1 adipocytes, 24 h, 100 nL compound, profiling panel (AID 1168); conditions: JC-1 mitochondrial fluorescence, higher = more signal, called active from +8 up or from −8 down; further: test concentration not given here
[8] = JC-1 mitochondrial signal, unstimulated myeloma cells – cell-based, JC-1 fluorescence, RPMI8226, 24 h, 100 nL compound, profiling panel (AID 1169); conditions: JC-1 mitochondrial potential fluorescence, higher = more signal; further: test concentration not given here
[9] = JC-1 mitochondrial signal, unstimulated MM1S myeloma – cell-based, JC-1 fluorescence, 24 h, 100 nL compound, profiling panel (AID 1170); conditions: MM1S mitochondrial potential, higher = more signal; further: test concentration not given here
[10] = resazurin metabolic signal in A549 cells – cell-based, resazurin fluorescence, 24 h, PK04 Diversity Set, profiling panel (AID 1171); conditions: A549 viability, higher = more signal, called active from +8 up or from −8 down; further: test concentration not given here
[11] = resazurin metabolic signal in HepG2 cells – cell-based, resazurin fluorescence, 24 h, PK04 Diversity Set, profiling panel (AID 1172); conditions: HepG2 viability, higher = more signal; further: test concentration not given here
[12] = budding yeast growth changes without added modifier – OD600, strain BY4716, 24 h, basal condition, primary screen (AID 1173); conditions: S. cerevisiae BY4716 growth, OD600, 24 h; higher = more signal, called active from +8 up or from −8 down
[13] = viability profiling in MM1S myeloma cells – cell-based, resazurin fluorescence, basal, 24 h, PK04 Diversity Set, profiling panel (AID 1174); conditions: higher = more signal, called active from +8 up or from −8 down; further: test concentration not given here
[14] = target: Dihydroorotate dehydrogenase (quinone), mitochondrial (Plasmodium falciparum (isolate 3D7)) (UniProt Q08210); test: inhibition of P. falciparum DHODH – biochemical, C-terminal His tag, absorbance 600 nm, primary screen (AID 1175); conditions: PfDHODH enzyme, DCIP absorbance 600 nm; higher = more signal, called active from +8 up or from −8 down;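 further: recombinant parasite enzyme with a five histidine tag at its C terminus; test concentration not given here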
Dihydroorotate dehydrogenase (quinone), mitochondrial (Plasmodium falciparum (isolate 3D7)), sequence (Q08210 whole entry, looked up): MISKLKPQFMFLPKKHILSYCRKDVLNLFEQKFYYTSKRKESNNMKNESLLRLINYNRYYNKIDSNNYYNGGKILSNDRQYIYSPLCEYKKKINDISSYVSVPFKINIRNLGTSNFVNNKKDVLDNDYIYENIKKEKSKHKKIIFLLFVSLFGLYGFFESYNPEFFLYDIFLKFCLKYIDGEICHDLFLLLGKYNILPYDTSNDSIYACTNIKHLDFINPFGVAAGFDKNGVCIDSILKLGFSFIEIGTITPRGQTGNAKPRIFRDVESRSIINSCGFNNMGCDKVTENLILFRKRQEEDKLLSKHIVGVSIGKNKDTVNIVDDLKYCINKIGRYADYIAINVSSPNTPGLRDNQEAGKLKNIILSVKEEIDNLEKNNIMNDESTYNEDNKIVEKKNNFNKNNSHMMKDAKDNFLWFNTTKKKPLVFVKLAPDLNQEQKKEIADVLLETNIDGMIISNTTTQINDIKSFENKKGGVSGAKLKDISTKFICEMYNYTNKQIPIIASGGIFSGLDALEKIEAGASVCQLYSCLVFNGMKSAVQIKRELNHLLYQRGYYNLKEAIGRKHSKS

[15] = inhibition of PAO1 biofilm formation – strain PAO1, LB-PBS medium, absorbance 600 nm, primary screen (AID 1176); further: test concentration not given here; conditions: P. aeruginosa PAO1 growth/biofilm, A600, 12 h; higher = more signal
[16] = growth modulation of vineyard yeast isolate – strain RM11-1a, OD600, basal, 24 h, primary screen (AID 1177);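 further: cultures grown under basal conditions with no added stressor; test concentration not given here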; conditions: S. cerevisiae RM11-1a growth, OD600, 24 h; higher = more signal, called active from +8 up or from −8 down
[17] = growth of efflux-deficient E. coli DRC39 – strain DRC39, OD650, 24 h, E. coli filamentation inducers, primary screen (AID 1178);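 further: growth measured as culture turbidity by optical density at 650 nm; test concentration not given here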; conditions: E. coli DRC39 acrAB, higher = more signal, called active from +8 up or from −8 down
[18] = growth of efflux-deficient E. coli DRC39 – strain DRC39, OD650, 48 h, E. coli filamentation inducers, primary screen (AID 1179);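 further: screen aims at cell division blockers that make cells filament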; conditions: E. coli DRC39 delta-acrAB growth, higher = more signal, called active from +8 up or from −8 down
[19] = viability profiling in RPMI8226 myeloma cells – cell-based, resazurin fluorescence, basal, 24 h, PK04 Diversity Set, profiling panel (AID 1180); conditions: higher = more signal;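 further: RPMI8826 multiple myeloma cell line at 5000 cells per well; test concentration not given here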
[20] = target: E3 ubiquitin-protein ligase XIAP (Homo sapiens) (UniProt P98170); test: small molecules binding XIAP protein – biophysical, small-molecule microarray, fluorescence 635 nm, primary screen (AID 1181); conditions: higher = more signal;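 further: score merges 667 nm emission and signal to noise over triplicate slides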
E3 ubiquitin-protein ligase XIAP (Homo sapiens), sequence (P98170 whole entry, looked up): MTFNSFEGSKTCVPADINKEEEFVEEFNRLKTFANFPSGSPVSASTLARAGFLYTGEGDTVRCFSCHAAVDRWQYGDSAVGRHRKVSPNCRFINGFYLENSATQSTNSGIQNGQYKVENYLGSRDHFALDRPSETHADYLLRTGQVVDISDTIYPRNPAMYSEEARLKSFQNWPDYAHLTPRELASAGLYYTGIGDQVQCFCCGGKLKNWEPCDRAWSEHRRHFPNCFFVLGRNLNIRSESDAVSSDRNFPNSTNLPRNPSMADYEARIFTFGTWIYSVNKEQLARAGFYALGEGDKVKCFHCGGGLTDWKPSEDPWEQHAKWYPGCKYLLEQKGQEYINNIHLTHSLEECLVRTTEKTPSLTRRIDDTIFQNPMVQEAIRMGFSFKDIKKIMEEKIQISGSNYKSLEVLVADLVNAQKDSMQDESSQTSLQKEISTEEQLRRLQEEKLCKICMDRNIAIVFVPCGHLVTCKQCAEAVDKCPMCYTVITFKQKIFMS

Row | Structure (SMILES) | z-score [1] | z-score [2] | z-score [3] | z-score [4] | z-score [5] | z-score [6] | z-score [7] | z-score [8] | z-score [9] | z-score [10] | z-score [11] | z-score [12] | z-score [13] | composite z-score [14] | z-score [15] | z-score [16] | z-score [17] | z-score [18] | z-score [19] | composite z-score [20]
1 | COC(=O)[C@H](C)NC(=O)CCC1CC(OC(=O)NCc2ccc3c(c2)OCO3)CC2(CCCC(COC(=O)NCCc3ccc(Cl)cc3)O2)O1 (stereo not given in full) | -0.508 | 0.38 | -0.796 | -0.99 | -1.27 | 0.718 | -0.527 (inactive) | -0.342 | -0.864 | 1.02 (inactive) | 0.388 | 0.515 (inactive) | -0.682 (inactive) | 0.0925 (inactive) | -0.965 (inactive) | 0.88 (inactive) | 0.616 (inactive) | -0.729 (inactive) | 0.0968 | -0.0559
2 | CCOC(=O)[C@H](Cc1ccccc1)NC(=O)CCC1CC(OC(=O)NCc2cccc3ccccc23)CC2(CCCC(COC(=O)NCc3ccc4c(c3)OCO4)O2)O1 (stereo not given in full) | 0.664 | -0.171 | 0.78 | 0.505 | -1.48 | 0.561 | 0.953 (inactive) | -0.675 | -0.239 | -0.269 (inactive) | -0.0973 | -0.552 (inactive) | -0.082 (inactive) | -0.929 (inactive) | -0.373 (inactive) | -0.131 (inactive) | 1.56 (inactive) | 1.41 (inactive) | 0.922 | -0.209
3 | O=C1[C@H]2[C@H]3[C@H](O)[C@H](O)CC(=NOC[C@@H](O)COCc4ccco4)[C@@H]3CC[C@H]2C(=O)N1C1CCCCC1 | 0.0095 | 0.272 | 0.444 | 0.0224 | -0.002 | -0.82 | -0.181 (inactive) | -0.422 | -0.891 | 0.014 (inactive) | -0.31 | 0.446 (inactive) | -0.226 (inactive) | -0.308 (inactive) | 0.0457 (inactive) | 0.153 (inactive) | 0.326 (inactive) | 0.132 (inactive) | -0.415 | -0.28
4 | CCN1C(=O)[C@H]2[C@H]3[C@H](O)[C@H](O)CC(=NOCC(C)C)[C@H]3CC[C@H]2C1=O | -0.124 | -0.574 | -0.391 | 0.199 | 0.286 | -0.584 | -0.977 (inactive) | 0.0664 | -0.86 | -0.348 (inactive) | -0.259 | -0.36 (inactive) | -0.929 (inactive) | -0.649 (inactive) | -0.225 (inactive) | -0.117 (inactive) | 0.645 (inactive) | 0.568 (inactive) | -0.971 | -0.122
5 | COC(=O)[C@H](C)NC(=O)CCC1CC(OC(=O)NCCc2ccc(F)cc2)CC2(CCCC(COC(=O)NCCc3ccccc3OC)O2)O1 (stereo not given in full) | -0.0621 | -0.825 | 0.308 | 0.636 | -0.285 | 0.15 | 0.766 (inactive) | 0.0549 | -0.876 | 0.0778 (inactive) | 0.185 | 0.292 (inactive) | 0.173 (inactive) | 0.098 (inactive) | 0.119 (inactive) | 0.878 (inactive) | 0.636 (inactive) | -0.487 (inactive) | 0.833 | -0.0615
6 | O=C1C=C[C@@H](O)[C@@H]2[C@@H]3C(=O)N(Cc4ccccc4)C(=O)[C@@H]3CC[C@@H]12 | 0.698 | 0.594 | 1.33 | -0.134 | -0.73 | 1.42 | -0.125 (inactive) | -0.057 | -0.05 | -0.754 (inactive) | -0.178 | -0.459 (inactive) | 0.183 (inactive) | -0.136 (inactive) | 0.647 (inactive) | -0.83 (inactive) | 0.479 (inactive) | 0.116 (inactive) | -0.242 | -0.0566
7 | CC(C)=CCCC(C)=CCON=C1[C@H]2CCn3c(=O)n(-c4ccccc4)c(=O)n3[C@H]2[C@H](O)[C@@H]2O[C@H]12 | -0.603 | -0.141 | -0.838 | -2.89 | -1.47 | -1.07 | -0.462 (inactive) | -0.247 | -1.81 | -1.33 (inactive) | -0.792 | -3.89 (inactive) | -2.7 (inactive) | -0.197 (inactive) | 0.717 (inactive) | -0.0881 (inactive) | -0.611 (inactive) | 0.092 (inactive) | -2.03 | 0.293
8 | CC(CCC(=O)OC[C@H]1O[C@H](C#Cc2ccccc2)C=C[C@@H]1Oc1ccc(C)cc1)=NO[C@@H](C)c1cc(-c2c(C)cc(C)cc2C)no1 | -0.355 | 0.777 | -0.338 | -0.0941 | -2.61 | 1.78 | -0.495 (inactive) | 0.621 | 0.114 | -0.366 (inactive) | -0.53 | 0.0942 (inactive) | 0.281 (inactive) | 1.04 (inactive) | -0.798 (inactive) | 0.333 (inactive) | -0.135 (inactive) | 0.213 (inactive) | 0.838 | -0.102
9 | COC(=O)[C@@H]1CC[C@H](C)[C@@H](c2ccc(Br)cc2)N1C[C@H](O)CN=[N+]=[N-] | 0.128 | 0.878 | -0.671 | 0.572 | -0.878 | -0.0153 | -0.416 (inactive) | -0.443 | 0.75 | -0.624 (inactive) | -0.413 | -6.28 (inactive) | -0.666 (inactive) | 0.294 (inactive) | 1.09 (inactive) | 0.347 (inactive) | -0.78 (inactive) | -1.18 (inactive) | 0.385 | -0.122
